According to publication PMC7862700, “An all-to-all approach to the identification of sequence-specific readers for epigenetic DNA modifications on cytosine”:

Key:
Experiment in all cases: DAPPL (digital affinity profiling via proximity ligation, sequencing); 10 mM Tris-HCl pH 7.5, 50 mM NaCl, 1 mM DTT, 4% glycerol, room temperature, 30 min; GST-TFs on glutathione beads, 16-mer random dsDNA library, 0.1% formaldehyde crosslink after washing; high values mean tight binding
[1] = molecular target: T1, FEV (Homo sapiens, UniProt Q99581 1-238); settings: protein: recombinant; tags: N-terminal GST; dsDNA, one strand shown
T1 sequence: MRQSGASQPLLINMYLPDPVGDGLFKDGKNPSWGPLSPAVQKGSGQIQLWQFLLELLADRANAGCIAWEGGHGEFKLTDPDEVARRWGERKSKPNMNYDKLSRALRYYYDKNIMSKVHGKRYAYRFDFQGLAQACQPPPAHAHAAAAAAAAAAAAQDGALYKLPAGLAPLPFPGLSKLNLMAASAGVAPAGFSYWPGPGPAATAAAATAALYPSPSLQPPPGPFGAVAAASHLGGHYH
In short: (§1)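 In yeast, human transcription factors were expressed with a GST fusion, then pulled down on glutathione beads and given DNA barcodes. Pooled with a tag-only sample, they were exposed to 200 nmole of a 16-mer random double-stranded DNA library (Tris/NaCl/DTT/glycerol buffer, room temperature, 30 min), washed, crosslinked with 0.1% formaldehyde, proximity-ligated using BsaI/T4 ligase for 1 h at 37 °C, PCR-amplified and read on an Illumina NextSeq500. Each hexamer's frequency of reads for a factor, divided by the matching frequency for the tag-only sample, gives the binding signal.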

[2] = molecular target: ETV5 (Homo sapiens, UniProt P41161 1-510); settings: protein: recombinant; tags: N-terminal GST; dsDNA, one strand shown
Sequence of ETV5 (P41161 whole entry): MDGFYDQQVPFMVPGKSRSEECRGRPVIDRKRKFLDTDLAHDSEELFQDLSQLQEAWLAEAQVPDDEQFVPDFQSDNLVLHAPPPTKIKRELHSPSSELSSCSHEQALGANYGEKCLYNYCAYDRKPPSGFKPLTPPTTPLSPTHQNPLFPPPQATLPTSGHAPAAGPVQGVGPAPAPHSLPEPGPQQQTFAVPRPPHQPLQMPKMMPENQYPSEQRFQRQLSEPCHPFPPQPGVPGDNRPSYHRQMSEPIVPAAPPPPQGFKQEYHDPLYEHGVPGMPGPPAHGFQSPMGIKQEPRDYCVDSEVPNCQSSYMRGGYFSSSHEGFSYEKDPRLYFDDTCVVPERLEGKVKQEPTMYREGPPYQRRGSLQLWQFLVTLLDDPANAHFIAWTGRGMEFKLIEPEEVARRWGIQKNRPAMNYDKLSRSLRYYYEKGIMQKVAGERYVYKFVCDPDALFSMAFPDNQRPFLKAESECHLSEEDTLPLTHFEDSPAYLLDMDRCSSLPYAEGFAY
In short: as §1

[3] = molecular target: HSF1 (Homo sapiens, UniProt Q00613 1-529); settings: protein: recombinant; tags: N-terminal GST; chain copies: 3; dsDNA, one strand shown
Sequence of HSF1 (Q00613 whole entry): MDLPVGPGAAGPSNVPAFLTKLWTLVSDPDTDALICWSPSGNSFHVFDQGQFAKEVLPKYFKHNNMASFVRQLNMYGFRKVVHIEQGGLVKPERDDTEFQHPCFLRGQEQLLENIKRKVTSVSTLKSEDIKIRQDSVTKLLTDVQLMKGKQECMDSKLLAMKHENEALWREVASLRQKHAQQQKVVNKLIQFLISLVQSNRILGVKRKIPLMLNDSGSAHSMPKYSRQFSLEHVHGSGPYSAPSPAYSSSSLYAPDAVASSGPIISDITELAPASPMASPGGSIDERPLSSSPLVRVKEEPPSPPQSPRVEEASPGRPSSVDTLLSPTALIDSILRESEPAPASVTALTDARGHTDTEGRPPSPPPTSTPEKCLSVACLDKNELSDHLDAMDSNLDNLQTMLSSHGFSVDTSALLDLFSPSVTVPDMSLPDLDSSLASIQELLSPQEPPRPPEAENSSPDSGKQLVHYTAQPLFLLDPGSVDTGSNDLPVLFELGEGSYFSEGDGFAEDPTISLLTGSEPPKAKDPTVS
In short: as §1

[4] = molecular target: T2, SPIC (Homo sapiens, UniProt Q8N5J4 1-248); settings: protein: recombinant; tags: N-terminal GST; dsDNA, one strand shown
T2 sequence: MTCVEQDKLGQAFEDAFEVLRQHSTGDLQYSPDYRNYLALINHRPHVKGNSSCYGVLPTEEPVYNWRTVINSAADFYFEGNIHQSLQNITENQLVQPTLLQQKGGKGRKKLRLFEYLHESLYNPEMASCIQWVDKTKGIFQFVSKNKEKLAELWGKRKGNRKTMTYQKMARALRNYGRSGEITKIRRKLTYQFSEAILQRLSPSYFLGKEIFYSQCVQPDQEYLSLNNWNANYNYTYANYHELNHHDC
In short: as §1

[5] = molecular target: ELF4 (Homo sapiens, UniProt Q99607 1-663); settings: protein: recombinant; tags: N-terminal GST; dsDNA, one strand shown
Sequence of ELF4 (Q99607 whole entry): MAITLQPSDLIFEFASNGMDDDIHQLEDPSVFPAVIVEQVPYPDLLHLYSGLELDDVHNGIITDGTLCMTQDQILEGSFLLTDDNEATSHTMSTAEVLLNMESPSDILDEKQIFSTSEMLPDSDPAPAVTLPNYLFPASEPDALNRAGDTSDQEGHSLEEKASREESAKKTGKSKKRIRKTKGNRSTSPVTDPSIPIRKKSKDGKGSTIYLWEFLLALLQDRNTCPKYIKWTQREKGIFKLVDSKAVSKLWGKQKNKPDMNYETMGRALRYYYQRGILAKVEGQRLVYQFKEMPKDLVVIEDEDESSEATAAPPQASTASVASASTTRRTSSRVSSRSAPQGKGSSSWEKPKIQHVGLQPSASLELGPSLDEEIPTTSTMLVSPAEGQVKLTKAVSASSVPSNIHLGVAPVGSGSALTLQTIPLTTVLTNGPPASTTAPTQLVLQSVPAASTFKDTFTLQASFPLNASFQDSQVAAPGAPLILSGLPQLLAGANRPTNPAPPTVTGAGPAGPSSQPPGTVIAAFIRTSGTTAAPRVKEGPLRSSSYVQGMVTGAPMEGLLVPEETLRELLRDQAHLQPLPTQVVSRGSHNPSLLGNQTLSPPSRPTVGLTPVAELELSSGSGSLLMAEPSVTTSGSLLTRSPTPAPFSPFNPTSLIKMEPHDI
In short: as §1

[6] = molecular target: T3, ELK4 (Homo sapiens, UniProt P28324-2 1-405); settings: protein: recombinant; tags: N-terminal GST; dsDNA, one strand shown
T3 sequence: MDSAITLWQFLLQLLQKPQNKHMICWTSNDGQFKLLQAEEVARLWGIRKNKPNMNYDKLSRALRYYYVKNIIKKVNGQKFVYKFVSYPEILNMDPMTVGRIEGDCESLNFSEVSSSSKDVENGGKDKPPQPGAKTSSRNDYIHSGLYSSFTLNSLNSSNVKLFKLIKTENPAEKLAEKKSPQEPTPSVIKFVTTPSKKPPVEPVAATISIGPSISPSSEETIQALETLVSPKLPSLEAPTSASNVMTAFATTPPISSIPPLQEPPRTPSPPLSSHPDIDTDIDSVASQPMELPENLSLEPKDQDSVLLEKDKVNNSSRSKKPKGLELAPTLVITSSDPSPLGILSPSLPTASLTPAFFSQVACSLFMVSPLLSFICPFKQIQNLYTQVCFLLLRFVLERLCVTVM
In short: as §1

[7] = molecular target: T4, ETV2 (Homo sapiens, UniProt O00321 1-342); settings: protein: recombinant; tags: N-terminal GST; dsDNA, one strand shown
T4 sequence: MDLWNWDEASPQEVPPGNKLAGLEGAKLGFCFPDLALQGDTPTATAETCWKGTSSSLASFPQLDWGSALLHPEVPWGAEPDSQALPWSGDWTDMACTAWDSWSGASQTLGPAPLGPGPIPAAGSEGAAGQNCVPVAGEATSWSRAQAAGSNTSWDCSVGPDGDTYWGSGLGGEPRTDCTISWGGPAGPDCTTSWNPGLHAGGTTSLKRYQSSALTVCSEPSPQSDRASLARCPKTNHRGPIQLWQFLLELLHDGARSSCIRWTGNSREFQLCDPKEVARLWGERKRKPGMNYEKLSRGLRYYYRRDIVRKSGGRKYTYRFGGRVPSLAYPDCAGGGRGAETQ
In short: as §1

[8] = molecular target: T5, ELF3 (Homo sapiens, UniProt P78545 1-371); settings: protein: recombinant; tags: N-terminal GST; dsDNA, one strand shown
T5 sequence: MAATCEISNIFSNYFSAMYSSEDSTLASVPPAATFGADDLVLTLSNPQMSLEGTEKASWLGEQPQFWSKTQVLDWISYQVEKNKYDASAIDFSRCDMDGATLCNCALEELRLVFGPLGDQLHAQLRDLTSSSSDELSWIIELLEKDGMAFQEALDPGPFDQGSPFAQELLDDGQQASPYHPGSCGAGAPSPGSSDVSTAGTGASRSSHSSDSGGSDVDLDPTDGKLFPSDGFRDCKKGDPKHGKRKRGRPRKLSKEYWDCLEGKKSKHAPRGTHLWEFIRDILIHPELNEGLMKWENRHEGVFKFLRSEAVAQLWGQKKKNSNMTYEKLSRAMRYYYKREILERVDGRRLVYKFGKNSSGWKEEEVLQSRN
In short: as §1

[9] = molecular target: CRX (Homo sapiens, UniProt O43186 1-299); settings: protein: recombinant; tags: N-terminal GST; dsDNA, one strand shown
Sequence of CRX (O43186 whole entry): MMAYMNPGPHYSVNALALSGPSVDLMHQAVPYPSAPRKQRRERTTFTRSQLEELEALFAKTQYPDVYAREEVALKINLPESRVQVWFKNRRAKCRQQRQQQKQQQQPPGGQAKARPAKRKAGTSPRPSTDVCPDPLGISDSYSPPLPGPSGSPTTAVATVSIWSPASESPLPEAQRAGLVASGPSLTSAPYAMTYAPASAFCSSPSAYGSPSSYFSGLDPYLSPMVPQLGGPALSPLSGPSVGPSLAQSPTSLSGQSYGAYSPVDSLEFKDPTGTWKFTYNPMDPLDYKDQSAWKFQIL
In short: as §1

[10] = molecular target: ETV1 (Homo sapiens, UniProt P50549 1-477); settings: protein: recombinant; tags: N-terminal GST; dsDNA, one strand shown
Sequence of ETV1 (P50549 whole entry): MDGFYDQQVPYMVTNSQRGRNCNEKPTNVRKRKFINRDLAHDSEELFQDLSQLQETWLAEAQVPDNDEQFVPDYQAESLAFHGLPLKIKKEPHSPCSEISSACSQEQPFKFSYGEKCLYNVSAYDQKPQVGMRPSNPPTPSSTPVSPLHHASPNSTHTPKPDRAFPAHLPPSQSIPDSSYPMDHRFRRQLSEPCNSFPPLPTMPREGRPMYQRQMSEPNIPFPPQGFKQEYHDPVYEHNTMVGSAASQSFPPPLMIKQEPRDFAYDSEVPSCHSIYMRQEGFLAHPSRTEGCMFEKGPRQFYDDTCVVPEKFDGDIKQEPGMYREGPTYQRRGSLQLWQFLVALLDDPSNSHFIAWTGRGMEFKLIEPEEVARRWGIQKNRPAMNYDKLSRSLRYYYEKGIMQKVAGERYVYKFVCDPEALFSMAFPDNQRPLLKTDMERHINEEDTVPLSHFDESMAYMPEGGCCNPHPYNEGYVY
In short: as §1

[11] = molecular target: T6, ERF (Homo sapiens, UniProt P50548 1-548); settings: protein: recombinant; tags: N-terminal GST; dsDNA, one strand shown
T6 sequence: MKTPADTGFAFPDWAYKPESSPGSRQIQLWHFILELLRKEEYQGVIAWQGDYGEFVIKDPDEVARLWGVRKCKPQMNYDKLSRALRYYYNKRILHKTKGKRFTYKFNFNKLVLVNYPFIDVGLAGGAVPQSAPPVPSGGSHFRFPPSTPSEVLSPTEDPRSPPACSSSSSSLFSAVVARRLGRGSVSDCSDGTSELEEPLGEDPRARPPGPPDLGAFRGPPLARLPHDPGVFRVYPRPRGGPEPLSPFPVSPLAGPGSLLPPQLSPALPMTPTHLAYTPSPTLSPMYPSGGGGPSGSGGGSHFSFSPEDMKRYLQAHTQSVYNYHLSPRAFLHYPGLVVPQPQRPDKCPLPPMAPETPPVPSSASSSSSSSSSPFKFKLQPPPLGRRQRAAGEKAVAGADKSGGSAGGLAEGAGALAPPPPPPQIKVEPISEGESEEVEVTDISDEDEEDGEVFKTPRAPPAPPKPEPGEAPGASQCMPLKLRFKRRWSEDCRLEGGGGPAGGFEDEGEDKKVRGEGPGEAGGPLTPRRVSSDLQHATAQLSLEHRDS
In short: as §1

[12] = molecular target: T7, ETV3L (Homo sapiens, UniProt Q6ZN32 1-361); settings: protein: recombinant; tags: N-terminal GST; dsDNA, one strand shown
T7 sequence: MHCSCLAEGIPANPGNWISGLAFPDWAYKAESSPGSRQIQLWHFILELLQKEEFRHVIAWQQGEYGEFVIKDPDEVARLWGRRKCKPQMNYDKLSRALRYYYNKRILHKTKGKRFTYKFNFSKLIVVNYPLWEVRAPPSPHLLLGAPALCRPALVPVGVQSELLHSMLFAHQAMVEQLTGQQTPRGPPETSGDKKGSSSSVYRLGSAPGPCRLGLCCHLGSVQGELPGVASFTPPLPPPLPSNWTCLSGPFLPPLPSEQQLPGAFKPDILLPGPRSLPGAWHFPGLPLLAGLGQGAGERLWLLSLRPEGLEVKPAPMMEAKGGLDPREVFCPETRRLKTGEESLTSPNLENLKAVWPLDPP
In short: as §1

[13] = molecular target: T8, ETS2 (Homo sapiens, UniProt P15036 1-469); settings: protein: recombinant; tags: N-terminal GST; dsDNA, one strand shown
T8 sequence: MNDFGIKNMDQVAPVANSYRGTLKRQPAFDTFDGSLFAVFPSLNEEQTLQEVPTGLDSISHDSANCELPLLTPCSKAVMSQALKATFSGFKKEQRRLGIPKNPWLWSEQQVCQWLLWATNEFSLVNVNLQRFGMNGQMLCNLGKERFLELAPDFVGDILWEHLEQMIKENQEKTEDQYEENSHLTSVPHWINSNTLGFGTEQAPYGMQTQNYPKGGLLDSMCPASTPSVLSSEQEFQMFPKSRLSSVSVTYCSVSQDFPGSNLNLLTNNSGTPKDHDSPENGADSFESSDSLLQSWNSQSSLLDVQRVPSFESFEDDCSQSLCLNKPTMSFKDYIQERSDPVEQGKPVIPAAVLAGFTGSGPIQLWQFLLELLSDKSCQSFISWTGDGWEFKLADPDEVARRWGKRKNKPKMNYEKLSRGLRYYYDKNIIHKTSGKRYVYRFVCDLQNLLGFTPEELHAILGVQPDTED
In short: as §1

[14] = molecular target: T9, SPDEF (Homo sapiens, UniProt O95238 1-335); settings: protein: recombinant; tags: N-terminal GST; dsDNA, one strand shown
T9 sequence: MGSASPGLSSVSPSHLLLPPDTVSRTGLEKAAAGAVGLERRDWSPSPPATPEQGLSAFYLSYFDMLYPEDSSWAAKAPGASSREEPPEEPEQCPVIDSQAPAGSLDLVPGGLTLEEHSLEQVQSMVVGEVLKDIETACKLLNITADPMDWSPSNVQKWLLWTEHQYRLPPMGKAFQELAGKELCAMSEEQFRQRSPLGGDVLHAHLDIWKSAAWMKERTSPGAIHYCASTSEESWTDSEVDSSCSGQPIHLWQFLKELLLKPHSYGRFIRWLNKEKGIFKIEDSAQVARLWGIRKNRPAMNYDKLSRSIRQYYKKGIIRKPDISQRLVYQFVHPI
In short: as §1

[15] = molecular target: T10, ETV7 (Homo sapiens, UniProt Q9Y603 1-341); settings: protein: recombinant; tags: N-terminal GST; dsDNA, one strand shown
T10 sequence: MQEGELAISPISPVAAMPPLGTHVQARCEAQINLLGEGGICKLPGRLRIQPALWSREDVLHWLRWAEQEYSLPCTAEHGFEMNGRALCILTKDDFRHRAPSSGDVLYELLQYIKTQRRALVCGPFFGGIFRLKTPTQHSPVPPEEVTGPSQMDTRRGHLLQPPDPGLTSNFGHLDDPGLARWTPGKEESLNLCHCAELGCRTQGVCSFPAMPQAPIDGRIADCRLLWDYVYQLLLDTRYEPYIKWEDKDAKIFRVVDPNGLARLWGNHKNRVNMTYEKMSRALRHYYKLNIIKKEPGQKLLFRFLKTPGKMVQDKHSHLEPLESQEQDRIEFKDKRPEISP
In short: as §1

[16] = molecular target: T11, ELF5 (Homo sapiens, UniProt Q9UKW6-2 1-255); settings: protein: recombinant; tags: N-terminal GST; dsDNA, one strand shown
T11 sequence: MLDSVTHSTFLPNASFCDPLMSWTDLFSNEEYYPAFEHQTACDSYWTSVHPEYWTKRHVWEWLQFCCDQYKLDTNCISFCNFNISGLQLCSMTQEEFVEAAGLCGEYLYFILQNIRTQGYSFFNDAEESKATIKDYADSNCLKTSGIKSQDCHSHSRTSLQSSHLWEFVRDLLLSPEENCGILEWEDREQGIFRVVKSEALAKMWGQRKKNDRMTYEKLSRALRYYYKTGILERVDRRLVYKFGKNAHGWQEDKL
In short: as §1

[17] = molecular target: T12, ETV3 (Homo sapiens, UniProt P41162-2 1-143); settings: protein: recombinant; tags: N-terminal GST; dsDNA, one strand shown
T12 sequence: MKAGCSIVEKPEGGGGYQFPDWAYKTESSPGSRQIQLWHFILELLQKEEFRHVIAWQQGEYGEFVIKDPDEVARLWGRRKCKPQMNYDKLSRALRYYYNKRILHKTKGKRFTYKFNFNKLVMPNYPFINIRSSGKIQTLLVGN
In short: as §1

[18] = molecular target: ETV6 (Homo sapiens, UniProt P41212 1-452); settings: protein: recombinant; tags: N-terminal GST; dsDNA, one strand shown
Sequence of ETV6 (P41212 whole entry): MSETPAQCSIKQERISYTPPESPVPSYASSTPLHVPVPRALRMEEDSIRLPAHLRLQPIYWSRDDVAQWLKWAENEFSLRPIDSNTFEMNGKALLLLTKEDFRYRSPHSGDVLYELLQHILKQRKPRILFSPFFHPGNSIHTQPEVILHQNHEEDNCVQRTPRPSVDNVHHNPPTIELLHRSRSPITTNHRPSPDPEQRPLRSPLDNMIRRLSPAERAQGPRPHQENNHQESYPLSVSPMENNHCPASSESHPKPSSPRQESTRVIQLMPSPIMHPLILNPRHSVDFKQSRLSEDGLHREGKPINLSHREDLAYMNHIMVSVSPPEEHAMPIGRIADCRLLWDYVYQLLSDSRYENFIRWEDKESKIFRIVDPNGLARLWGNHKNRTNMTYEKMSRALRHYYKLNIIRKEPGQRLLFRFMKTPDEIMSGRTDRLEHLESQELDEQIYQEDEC
In short: as §1

ACTTGC was tested, and the binding signal [1] was 1.4 fold enrichment (6-mer frequency, TF over GST control), the binding signal [2] was 1.49 fold enrichment (6-mer frequency, TF over GST control) and the binding signal [3] was 1.25 fold enrichment (6-mer frequency, TF over GST control). For the same sequence, the binding signal [4] was 1.36 fold enrichment (6-mer frequency, TF over GST control), the binding signal [5] was 1.47 fold enrichment (6-mer frequency, TF over GST control) and the binding signal [6] was 1.44 fold enrichment (6-mer frequency, TF over GST control). For the same sequence, the binding signal [7] was 1.36 fold enrichment (6-mer frequency, TF over GST control), the binding signal [8] was 1.79 fold enrichment (6-mer frequency, TF over GST control) and the binding signal [9] was 1.12 fold enrichment (6-mer frequency, TF over GST control). For the same sequence, the binding signal [10] was 1.37 fold enrichment (6-mer frequency, TF over GST control), the binding signal [11] was 1.3 fold enrichment (6-mer frequency, TF over GST control) and the binding signal [12] was 1.48 fold enrichment (6-mer frequency, TF over GST control). The binding signal [13] was 1.32 fold enrichment (6-mer frequency, TF over GST control), the binding signal [14] was 1.44 fold enrichment (6-mer frequency, TF over GST control) and the binding signal [15] was 1.37 fold enrichment (6-mer frequency, TF over GST control). The binding signal [16] was 1.47 fold enrichment (6-mer frequency, TF over GST control), the binding signal [17] was 1.49 fold enrichment (6-mer frequency, TF over GST control) and the binding signal [18] was 1.52 fold enrichment (6-mer frequency, TF over GST control).
